# Measured values: PubChem BioAssay (NCI)
# About 83,000 compounds went through this panel and 20% of them were active in at least one assay; those are over-represented in the sample as a whole.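 Activity criterion: percent growth below 10, measured after cells in 96-well plates were exposed to a single compound concentration for 48 hours.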 Active and inactive are the calls of the source.
# System: HL-60(TB) leukemia
# Assay: NCI-60 one-dose screen, 48 h (100 = growth as untreated, 0 = no growth, -100 = all killed)
# Conditions: 10 µM unless noted
row,SMILES,growth
1,Cc1ccc(CNC(=O)Cc2ccc3c(c2)CN(C2CCC(=O)NC2=O)C3=O)cc1 (centres undefined),-23.1% (active)
2,COc1cc(CNC(=O)C[C@H](C)CCC=C(C)C)ccc1OCc1cn(-c2ccccc2F)nn1,91.5% (inactive)
3,Cc1cc(C)cc(NC(=O)Cn2cc(COn3nnc4ccccc43)nn2)c1,92.6% (inactive)
4,O=C(CNc1nc(-c2ccccc2)cs1)Nc1ccc(Cl)cc1[N+](=O)[O-],-15.1% (active)
